The source of these data is PubChem BioAssay (NCATS).

Test [1] is described as follows: P-glycoprotein substrates identified in KB-3-1 adenocarcinoma cell line, qHTS therapeutic library screen (AID 1346986). Note: nearly all actives have a fitted effect of over 60% in size. To be noted: KB-3-1 parental cells viability, CellTiter-Glo, 72 h; series mostly up to 44.5 µM. An outline of the steps:
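Resistance attributable to P-gp was assessed by comparing AC50 in KB-8-5-11 with parental KB-3-1 and by tariquidar reversal. Cells were exposed 72 h and viability read by CellTiter-Glo.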

The nature of test [2]: P-glycoprotein substrates identified in KB-8-5-11 adenocarcinoma cell line, qHTS therapeutic library screen (AID 1346987). For activity change, negative = cytotoxicity: % is set by controls: 0 for no effect and ±100 for the full control effect. Note: nearly all actives have a fitted effect of over 65% in size. As to conditions: KB-8-5-11 (P-gp overexpressing) viability, CellTiter-Glo, 72 h; series mostly up to 44.5 µM. A digest of the protocol:
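Steps: plate 500 KB-8-5-11 cells/well in DMEM + 10% FCS (colchicine removed); pin compounds in dose-response; incubate 72 h, 37 degree C, 5% CO2; add CellTiter-Glo, 5 min; read luminescence.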
(In general: qHTS replaces the single test concentration by a dilution series.)

The structures appear in SMILES notation. Records with an inconclusive call do not appear. Unmarked numbers belong to inactive results. Activity calls are given as the source filed them. Calls come from the whole dose curve; as a rule, active = well fitted curve in the direction sought with a large enough effect; inconclusive = small, poorly fitted or top-dose-only effect, or another doubt; inactive = no such curve, though single readings can be large; an effect the other way counts as inactive or inconclusive.

As for `C[C@@H]1O[C@@H](O[C@@H]2[C@@H](O)[C@H](O[C@H]3[C@H](O[C@H]4CC[C@@]5(C)C(CC[C@]6(C)C5CC=C5[C@@H]7CC(C)(C)CC[C@]7(C(=O)O[C@@H]7O[C@H](CO)[C@@H](O)[C@H](O)[C@H]7O)CC[C@]56C)C4(C)C)O[C@H](C(=O)O)[C@@H](O)[C@@H]3O)OC[C@H]2O)[C@H](O)[C@H](O)[C@H]1O` (stereo partly specified), the outcome in test [1] is “inactive [at 9.29 µM]”. Moreover, in test [2], the activity change, negative = cytotoxicity is 6.37% [at 9.29 µM].

As to `Cc1cn(-c2cc(NC(=O)c3ccc(C)c(Nc4nccc(-c5cnccn5)n4)c3)cc(C(F)(F)F)c2)cn1`, the Potency result in test [1] and in test [2] was “inactive” each time.

On to `C/C=C/C=C/C(O)=C1/C(=O)[C@]2(C)C(=O)[C@@](C)(O)[C@H]1[C@H]([C@@]1(C)OC(=O)C(C)=C1O)[C@H]2C(=O)CC/C=C/C`, for which the Potency result in test [1] and in test [2] was “inactive” in each case.

Consider `COC(=O)C1=COC(OC2OC(CO)C(O)C(O)C2O)C2C(COC(=O)/C=C/c3ccc(O)cc3)C(O)C(O)C12` (stereo unspecified), for which the Potency result in test [1] and in test [2] was “inactive” throughout.

In the case of `CCC(C)C(C(=O)O)N1Cc2c(OCC=C(C)C)c(C)c(OC)c(C(=O)O)c2C1=O` (stereo unspecified), the Potency entry in test [1] and in test [2] was “inactive” each time.

Consider `CC(C)C1NC(=O)C(CC2(O)c3ccccc3N3C(=O)C(Cc4ccccc4)NC32)NC1=O` (stereo unspecified), for which the Potency result in test [1] and in test [2] was “inactive” in each case.

In the case of `C=C1[C@H](OC(C)=O)[C@H]2[C@@H](OC(C)=O)C(C)C[C@]2(OC(C)=O)C(=O)[C@H](C)/C=C/C(C)(C)C(=O)[C@H](OC(=O)C(C)C)[C@H]1OC(C)=O` (stereo partly specified), the Potency result in test [1] and in test [2] was “inactive” throughout.

`CC(=O)OC1C(CO)OC(O[C@H]2[C@H](OC(=O)[C@]34CCC(C)(C)C[C@H]3C3=CCC5[C@@]6(C)CC[C@H](O[C@@H]7O[C@H](C(=O)O)[C@@H](O)[C@H](O[C@@H]8OC[C@@H](O)[C@H](O)[C@H]8O)[C@H]7O[C@@H]7O[C@H](CO)[C@H](O)[C@H](O)[C@H]7O)[C@@](C)(C=O)C6CC[C@@]5(C)[C@]3(C)C[C@H]4O)O[C@H](C)[C@H](OC3OC(C)C(OC4OCC(O)C(O)C4O)C(O)C3O)[C@@H]2O)C(O)C1O` (stereo partly specified): the outcome in test [1] was “inactive [at 9.29 µM]”. Further, in test [2], the activity change, negative = cytotoxicity was 1.85% [at 9.29 µM].
